Shown are actives, neighbours in structure and some others; about 9.2% of the full set was active somewhere.
HttQ103 aggreg: qHTS Multiplex Assay to Identify Dual Action Probes in a Cell Model of Huntington: Aggregate Formation (GFP). hit rate 1.1% among 220,000. Potency, µM (highest dose often 46.1 µM), without a hit: at the top dose activity change, negative = inhibition, most hits filed as inhibitors. PC12 HttQ103-GFP aggregates, Acumen cytometry, 40 h; active means well fitted curve in the direction sought with a large enough effect; inconclusive means small, poorly fitted or top-dose-only effect, or another doubt; inactive means no such curve, though single readings can be large; an effect the other way counts as inactive or inconclusive; further: on the % scale 0 is the no-effect control and ±100 the full control effect; nearly all actives have a fitted effect of over 60% in size
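Multiplexed with ATP-based cell death, this channel scores GFP aggregates in PC12 cells expressing inducible HTTex1-Q103-GFP. Induction used 100 nM tebufenozide; compounds were tested in concentration series.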
Lamin A splicing: qHTS Assay for Modulators of Lamin A Splicing; HeLa LMNA splicing GFP/RFP minigene ratio, 48 h; Potency, µM (titrated, usually from 46.1 µM), inactives show at the top dose ratio change, negative = inhibition, actives largely listed as inhibitors; hit rate 0.01% among 200,000; AID 1487, 2009; active means well fitted inhibition curve with a large enough effect in the signal ratio, with a control signal flat, not every such curve was filed as active; inconclusive means small, poorly fitted or top-dose-only effect, or effect the other way, or a change in a side signal; the % refers to the signal ratio; further: on the % scale 0 is the no-effect control and ±100 the full control effect
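Read-out is the ratio of GFP to DsRed2 object intensity, acquired by 488 nm laser-scanning cytometry on HeLa lamin A-EGFP minigene reporter cells. Compound incubation 48 hrs at 37 °C in Opti-MEM with 2% FBS; DMSO 0.5% final.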
KDM4E inh: qHTS Assay for Inhibitors of Human Jumonji Domain Containing 2E (JMJD2E) | Lysine-specific demethylase 4E (Homo sapiens), B2RXH2 | JMJD2E catalytic domain, FDH-coupled NADH fluorescence (FDH is formaldehyde dehydrogenase) | Potency, µM (titrated, usually from 57.1 µM), for the others: at the highest dose activity change, negative = inhibition, actives largely listed as inhibitors | hit rate 1.6% among 230,000;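 further: 0% = wells with enzyme and -100% = buffer wells without enzyme; nearly all actives have a fitted effect of over 50% in size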
Target sequence (B2RXH2 1-337 limits assumed): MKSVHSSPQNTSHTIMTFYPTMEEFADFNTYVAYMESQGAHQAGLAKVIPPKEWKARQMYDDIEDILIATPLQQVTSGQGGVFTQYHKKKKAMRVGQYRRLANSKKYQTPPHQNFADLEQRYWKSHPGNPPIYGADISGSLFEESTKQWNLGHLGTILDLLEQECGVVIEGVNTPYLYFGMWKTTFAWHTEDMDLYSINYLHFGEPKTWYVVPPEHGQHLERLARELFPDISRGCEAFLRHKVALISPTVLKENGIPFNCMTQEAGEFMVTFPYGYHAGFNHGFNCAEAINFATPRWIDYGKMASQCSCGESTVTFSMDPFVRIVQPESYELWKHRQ
HTT ATP protect: qHTS Multiplex Assay to Identify Dual Action Probes in a Cell Model of Huntington: Cytoprotection (ATP); Potency, µM (series often up to 56.4 µM), for inactives: cytoprotection (ATP increase), actives largely listed as activators; hit rate 0.14% among 230,000; PC12 HTT-Q103 induced, cytoprotection, ATP luminescence, 40 h; AID 1471, 2008; active means well fitted curve in the direction sought with a large enough effect; inconclusive means small, poorly fitted or top-dose-only effect, or another doubt; inactive means no such curve, though single readings can be large; an effect the other way counts as inactive or inconclusive; further: % of control where 0% means no effect; nearly all actives have a fitted effect of over 45% in size
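PC12 cells with ecdysone-inducible HTT exon 1 Q103-GFP, induced with 100 nM tebufenozide and co-treated with library compounds in a dose series (1536-well, 1500 cells/well). Cytoprotection read as ATP content by ATPlite luminescence.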
ALDH1A1 inh: qHTS Assay for Inhibitors of Aldehyde Dehydrogenase 1 (ALDH1A1). Purified ALDH1A1, NADH fluorescence, propionaldehyde substrate. Potency, µM (highest dose often 75.3 µM), for inactives: at the highest dose activity, negative = inhibition, usual class: inhibitors. hit rate 7.3% among 220,000. AID 1030, 2008;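 further: plate controls were no enzyme wells and a reference inhibitor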
HPGD block: qHTS Assay for Inhibitors of HPGD (15-Hydroxyprostaglandin Dehydrogenase); Potency, µM, for the others: at the top dose activity change, negative = inhibition, actives largely listed as inhibitors; 15-hydroxyprostaglandin dehydrogenase [NAD(+)] (Homo sapiens), P15428; hit rate 4.3% among 150,000; purified HPGD, NADH fluorescence kinetic, PGE2 substrate; further: on the % scale 0 is the no-effect control and ±100 the full control effect
Target sequence (P15428 whole entry, looked up): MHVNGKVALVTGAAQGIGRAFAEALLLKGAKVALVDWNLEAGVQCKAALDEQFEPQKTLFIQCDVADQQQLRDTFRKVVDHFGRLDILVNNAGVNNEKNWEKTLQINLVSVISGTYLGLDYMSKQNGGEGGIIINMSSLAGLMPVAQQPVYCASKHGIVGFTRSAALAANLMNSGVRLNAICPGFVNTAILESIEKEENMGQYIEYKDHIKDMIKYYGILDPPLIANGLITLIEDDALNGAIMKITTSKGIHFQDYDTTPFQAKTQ
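20 nM HPGD preincubated 15 min at room temperature with compound in 50 mM Tris-HCl pH 8, 0.01% Tween 20. Started with 1 mM NAD+ and 30 uM prostaglandin E2; NADH fluorescence (360/450 nm) read 5 times over 30-s intervals, last minus first.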
Numbers without * were called inactive; ? = inconclusive; / = no result shown; [ ] = dose if it differs, or a comment. Unless noted, the call rests on the fitted dose curve; in most records, active means well fitted inhibition curve with a large enough effect (not every such curve was filed as active); inconclusive means small, poorly fitted or top-dose-only effect, or another doubt; inactive means no such curve, though single readings can be large or run the other way. Potency means the concentration at half of the fitted maximal effect.

SMILES | HttQ103 aggreg | Lamin A splicing | KDM4E inh | HTT ATP protect | ALDH1A1 inh | HPGD block
C/C(=N\NC(=O)Cn1nc(C)c([N+](=O)[O-])c1C)c1ccc(Cl)s1 | 0%[9.22 µM] | / | -2% | -15%[10 µM] | / | /
CCCC(C)c1nnc(NC(=O)CS(=O)(=O)Cc2ccccc2)s1 (centres undefined) | 0% | -3% | -2% | 1% | 25µM* | 13µM*
CC(C)(C)c1cc(C(=O)NNC(=O)c2ccc(Cl)cc2)no1 | -9%[9.22 µM] | / | -1% | 2%[10 µM] | ? | /
[C-]#[N+]/C(C#N)=C\c1cc(C(C)(C)C)c(O)c(C(C)(C)C)c1 | / | / | 29% | -217% | -11% | -23%
Nc1ccc(C(=O)N2CCCC2)cc1 | 4% | 0% | 4% | 38%[1.9 µM] | -6% | 28µM*
CCOc1ccc(NC(=S)N2CCCN(Cc3cc(C)ccc3C)C2)cc1 | 28µM* | ? | 40% | -46% | 1% | /
O=C(c1cc2c(s1)CCCC2)N1CCN(c2ccccc2)CC1 | -1% | / | -1% | -13% | 22µM* | /
c1cncc(CNc2cc(-c3ccoc3)ncn2)c1 | / | -15% | / | -9% | ? | /
CC(=O)Nc1ccc(NC(=O)C2CCN(c3c(NC(C)=O)c(C)nn3-c3ccccc3)CC2)cc1 | / | -10%[46 µM] | / | / | / | /
CC(C)(CO)[C@H](O)C(=O)NCCC(=O)O | / | 5% | 8%[25.5 µM] | -4%[40.3 µM] | -12%[20.9 µM] | 3%
C=C[C@@]1(C)CC(=O)[C@@]2(O)[C@@]3(C)[C@@H](O)CCC(C)(C)[C@@H]3[C@H](OC(=O)CCN(C)C)[C@H](OC(C)=O)[C@@]2(C)O1 | / | / | 0% | 40µM* | ? | -12%
Cn1cc(CNC(=O)C23CC4CC(CC(C4)C2)C3)cn1 | -4% | -6% | 6% | -3%[10 µM] | 5µM* | -14%
O=C1NC(c2cn(-c3ccccc3)nc2-c2cccs2)C(C(=O)c2cccnc2)C(O)(C(F)(F)F)N1 (centres undefined) | 1%[9.22 µM] | 13% | -5% | 2%[10 µM] | ? | 0%
CCSCCOC(=O)C1=C(C)NC(=O)NC1c1ccc2c(c1)OCO2 (centres undefined) | -18% | -6% | 3% | -39% | 14µM* | -14%
CCCNc1nc(C)cc(-c2cc(-c3ccc(Cl)cc3)on2)n1 | -34%[9.22 µM] | / | -25% | 0%[10 µM] | / | /
FC(F)(F)c1ccc(Oc2ccc(Cl)cc2Br)nc1 | -15% | / | -7% | / | -6% | /
O=C(N/N=C\c1ccco1)Nc1cccc(Cl)c1 | 12% | -7% | 2% | 21%[10 µM] | 28µM* | -29%
CC(=O)SC(C)CC(=O)NCc1ccccc1 (centres undefined) | 0% | 14% | -1% | 14% | 1% | 28µM*
Cc1ccc2c(CSc3nc4ccccc4c(=O)n3CCCO)cc(=O)oc2c1C | -29%[9.22 µM] | ? | -24% | -39% | 13µM* | ?
Clc1cccc(Nc2nnc(-c3ccccc3)c3ccccc23)c1 | / | / | 11µM* | 17% | ? | ?
CC(C)OP(=O)(OC(C)C)C(O)c1cccc([N+](=O)[O-])c1 (centres undefined) | -11%[9.22 µM] | / | -3% | 5%[10 µM] | / | /
COc1cc(/C=C(\NC(C)=O)C(=O)Nc2ccc(NC(C)=O)cc2)ccc1OC(C)=O | 11% | -10% | 11% | / | 0.25µM* | -12%
Cc1ccc(C#N)c(SCc2ccccc2[N+](=O)[O-])n1 | 12% | -10% | 2% | -25%[10 µM] | ? | -12%
COc1ccc(-c2nc3cnc(N4CCN(C)CC4)nc3n(CCC#N)c2=O)cc1 | / | / | / | -41% | ? | ?
COc1ccc(-c2csc3ncnc(NCCN4CCOCC4)c23)cc1 | 13µM* | -16% | 4% | -26% | -2% | 0%
SMILES | HttQ103 aggreg | Lamin A splicing | KDM4E inh | HTT ATP protect | ALDH1A1 inh | HPGD block
CCC(/C=C/C(C)C1CCC2C3CC=C4CC(O)CC[C@@]4(C)C3CC[C@@]12C)C(C)C (some centres undefined) | / | -3% | -3% | / | -3% | -5%
CC(=O)N1CCCc2cc(S(=O)(=O)N3CCC(C(=O)NCc4ccc(N(C)C)cc4)CC3)ccc21 | / | -18%[46 µM] | / | / | / | /
O=C(CCS(=O)(=O)c1cccc2nonc12)N1CC(=O)N(CCc2ccccc2)C(=O)C1 | 7% | 7% | 4% | 19% | 28µM* | 1%
Fc1c(CSC(=S)N2CCOCC2)cccc1CSC(=S)N1CCOCC1 | -1%[9.22 µM] | / | -3% | 21%[10 µM] | / | /
CN1CCN(/N=C/c2nc(-c3ccccc3Cl)n3ccccc23)CC1 | ? | -6% | -29% | 21%[10 µM] | -6% | -14%
CC1(C)OCC(CSC2=C(SCC3COC(C)(C)O3)C(=O)c3ncccc3C2=O)O1 (centres undefined) | / | / | 1µM* | -69% | 2.5µM* | 3.5µM*
COc1ccc(CNC(=O)C2COc3ccccc3O2)cc1 (centres undefined) | 13% | -10% | 7% | -11%[10 µM] | -3% | 14µM*
C=CCSC1=N/C(=C\C=C\c2ccco2)C(=O)S1 | 16% | 2% | ? | 13% | 20µM* | -23%
CCN(CC)c1ccc(C=C2C(=O)OC3(CCCCC3)OC2=O)cc1 | 25% | ? | -21% | -32% | 0.18µM* | /
CCCC[S@@](=N)(=O)CC[C@@H](N)C(=O)O | / | / | / | 4%[1.9 µM] | / | /
N#CC(Cc1ccc(O)c(O)c1)C(=O)N1CCc2ccccc21 (centres undefined) | / | ? | 20µM* | / | 8.9µM* | 28µM*
CC(=O)c1ccc(N2CCN(C(=O)c3ccc(Br)cc3)CC2)c(F)c1 | -12% | -3% | 4% | -6% | 10µM* | 28µM*
O=C(Cn1nnc2c(cnn2-c2ccc(F)cc2)c1=O)Nc1ccccc1C(F)(F)F | 4%[9.22 µM] | 23%[46 µM] | ? | 3%[10 µM] | ? | /
CCN(CC)C(=O)C1CCCN(c2ccc([N+](=O)[O-])cc2)C1 (centres undefined) | 14%[9.22 µM] | / | 3% | 3%[10 µM] | 20µM* | /
CC1(C)CC(=O)C=C(NCCN2CCN(C(=O)Nc3ccccc3)CC2)C1 | 5.6µM* | 17% | -1% | 7%[10 µM] | -10% | 0%
CCOc1ccc(N2CCCn3c2nc2c3c(=O)n(CCc3ccccc3)c(=O)n2C)cc1 | 6% | -1% | 8% | -4%[0.074 µM] | 11µM* | ?
Oc1c(N=NC(=S)Nc2ccccc2F)c2ccccc2n1Cc1ccccc1F | -31% | / | 7% | -19% | 20µM* | /
O=C(c1ccc(Cl)c(F)c1F)N1CCCC1 | -4% | 5% | 1% | -9% | 12% | 20µM*
Cc1ccc(N2C(=O)CC(Sc3ccccc3C(=O)O)C2=O)c([N+](=O)[O-])c1 (centres undefined) | 5%[9.22 µM] | ? | -13% | 2%[10 µM] | 2µM* | /

High-throughput results (PubChem)
